Measured values taken from PubChem BioAssay.
Calls of active or inactive are those of the source.

Legend:
[1] = small molecules captured by biotinylated probe aFSTL3 – biochemical, small-molecule microarray, fluorescence 635/667, stem cell growth factor project, primary screen (AID 1064); conditions: higher = more signal;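 note: measures binding of the biotinylated anti-FSTL3 antibody to printed compounds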
[2] = binders from COS7 lysate, DM2A8 probe, primary screen, torsin A project, cell lysate, small-molecule microarray, fluorescence 635/667 (AID 1065); conditions: higher = more signal, COS7 lysate expressing mutant human TOR1A
[3] = small molecules captured by biotinylated probe aFGF2 – biochemical, small-molecule microarray, fluorescence 635/667, stem cell growth factor project, primary screen (AID 1067); conditions: higher = more signal;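 note: measures binding of biotinylated aFGF2 protein to printed compounds on slides; z-score merges feature fluorescence and signal-to-noise across triplicate slides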
[4] = small molecules captured by biotinylated probe aFGF10 – biochemical, small-molecule microarray, fluorescence 635/667, stem cell growth factor project, primary screen (AID 1071); conditions: higher = more signal;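 note: score merges 667 nm spot intensity and signal to noise from triplicate slides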
[5] = molecular target: Neurogenic locus notch homolog protein 2 (Homo sapiens) (UniProt Q04721); assay: small molecules binding Notch2 protein – biochemical, small-molecule microarray, 635 nm fluorescence, stem cell growth factors, primary screen (AID 1073); conditions: higher = more signal
Chain of Neurogenic locus notch homolog protein 2 (Homo sapiens) (Q04721 whole entry, looked up, canonical isoform): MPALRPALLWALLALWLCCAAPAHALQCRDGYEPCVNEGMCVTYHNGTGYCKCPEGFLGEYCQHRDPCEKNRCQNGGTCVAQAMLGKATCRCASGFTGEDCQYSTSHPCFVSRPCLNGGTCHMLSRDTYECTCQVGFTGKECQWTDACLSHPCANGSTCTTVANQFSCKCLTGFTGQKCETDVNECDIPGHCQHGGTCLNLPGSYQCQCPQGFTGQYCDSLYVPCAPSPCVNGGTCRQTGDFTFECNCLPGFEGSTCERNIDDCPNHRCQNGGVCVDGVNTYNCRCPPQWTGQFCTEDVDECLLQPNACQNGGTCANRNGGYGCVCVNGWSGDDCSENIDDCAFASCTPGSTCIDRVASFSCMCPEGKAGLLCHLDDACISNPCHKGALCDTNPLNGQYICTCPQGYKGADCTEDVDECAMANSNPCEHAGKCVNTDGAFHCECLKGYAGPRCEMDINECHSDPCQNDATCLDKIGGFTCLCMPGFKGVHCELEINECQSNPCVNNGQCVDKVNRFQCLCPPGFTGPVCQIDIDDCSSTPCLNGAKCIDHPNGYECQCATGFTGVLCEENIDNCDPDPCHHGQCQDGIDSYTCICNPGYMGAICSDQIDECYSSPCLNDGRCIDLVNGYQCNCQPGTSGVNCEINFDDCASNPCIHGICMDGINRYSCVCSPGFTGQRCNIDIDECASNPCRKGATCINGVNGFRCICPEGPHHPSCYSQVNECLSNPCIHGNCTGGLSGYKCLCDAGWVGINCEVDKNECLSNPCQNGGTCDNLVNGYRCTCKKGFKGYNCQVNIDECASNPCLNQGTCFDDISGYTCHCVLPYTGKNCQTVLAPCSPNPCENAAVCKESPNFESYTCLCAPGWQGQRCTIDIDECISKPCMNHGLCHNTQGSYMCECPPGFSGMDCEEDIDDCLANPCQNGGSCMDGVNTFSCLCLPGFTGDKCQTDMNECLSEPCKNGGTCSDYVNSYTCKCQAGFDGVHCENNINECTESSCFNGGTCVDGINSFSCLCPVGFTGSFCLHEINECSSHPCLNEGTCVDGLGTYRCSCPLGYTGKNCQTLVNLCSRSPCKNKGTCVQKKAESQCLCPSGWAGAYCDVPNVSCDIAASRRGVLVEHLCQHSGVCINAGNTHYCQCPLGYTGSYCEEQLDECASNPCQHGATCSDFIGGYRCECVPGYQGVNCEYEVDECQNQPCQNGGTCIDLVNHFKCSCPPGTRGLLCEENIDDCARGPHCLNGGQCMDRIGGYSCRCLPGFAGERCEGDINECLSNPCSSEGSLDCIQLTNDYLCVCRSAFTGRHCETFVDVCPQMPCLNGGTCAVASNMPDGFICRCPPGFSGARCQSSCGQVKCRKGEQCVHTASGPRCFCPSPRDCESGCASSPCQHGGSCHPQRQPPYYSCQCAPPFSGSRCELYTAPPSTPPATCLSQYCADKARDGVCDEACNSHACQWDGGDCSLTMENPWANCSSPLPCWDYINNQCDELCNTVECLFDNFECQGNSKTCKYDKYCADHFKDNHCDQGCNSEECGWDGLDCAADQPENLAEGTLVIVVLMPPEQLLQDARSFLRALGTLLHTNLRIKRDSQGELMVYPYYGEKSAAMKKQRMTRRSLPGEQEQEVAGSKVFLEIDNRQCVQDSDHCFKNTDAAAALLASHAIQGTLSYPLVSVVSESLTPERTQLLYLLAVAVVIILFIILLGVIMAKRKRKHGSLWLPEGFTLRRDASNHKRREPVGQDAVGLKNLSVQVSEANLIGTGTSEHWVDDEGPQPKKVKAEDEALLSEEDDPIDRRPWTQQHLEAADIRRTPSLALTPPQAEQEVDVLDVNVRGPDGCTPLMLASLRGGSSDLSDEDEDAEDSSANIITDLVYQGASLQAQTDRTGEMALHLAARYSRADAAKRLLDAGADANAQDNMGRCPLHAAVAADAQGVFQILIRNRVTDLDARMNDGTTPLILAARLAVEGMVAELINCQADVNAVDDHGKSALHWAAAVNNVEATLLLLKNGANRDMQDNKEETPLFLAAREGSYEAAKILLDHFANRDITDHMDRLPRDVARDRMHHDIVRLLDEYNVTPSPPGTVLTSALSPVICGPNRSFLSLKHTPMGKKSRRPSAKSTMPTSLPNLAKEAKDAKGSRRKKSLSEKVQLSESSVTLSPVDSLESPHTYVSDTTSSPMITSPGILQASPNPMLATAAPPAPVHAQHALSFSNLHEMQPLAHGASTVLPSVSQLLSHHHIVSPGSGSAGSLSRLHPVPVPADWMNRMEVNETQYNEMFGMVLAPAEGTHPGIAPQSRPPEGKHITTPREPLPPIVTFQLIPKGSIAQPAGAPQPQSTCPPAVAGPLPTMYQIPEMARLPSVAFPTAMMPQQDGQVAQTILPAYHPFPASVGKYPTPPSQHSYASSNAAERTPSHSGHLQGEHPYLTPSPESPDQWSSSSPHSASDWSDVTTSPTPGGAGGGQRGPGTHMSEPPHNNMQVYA

[6] = molecular target: Pro-neuregulin-1, membrane-bound isoform (Homo sapiens) (UniProt Q02297); assay: small molecules binding neuregulin-1 protein – biochemical, small-molecule microarray, fluorescence 635/667, psychiatric disease protein project, primary screen (AID 1075); conditions: NRG1 binding, 635 nm fluorescence, higher = more signal;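 note: score combines 667 nm spot fluorescence with signal to noise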
Chain of Pro-neuregulin-1, membrane-bound isoform (Homo sapiens) (Q02297 whole entry, looked up, the tested form may be a part, canonical isoform): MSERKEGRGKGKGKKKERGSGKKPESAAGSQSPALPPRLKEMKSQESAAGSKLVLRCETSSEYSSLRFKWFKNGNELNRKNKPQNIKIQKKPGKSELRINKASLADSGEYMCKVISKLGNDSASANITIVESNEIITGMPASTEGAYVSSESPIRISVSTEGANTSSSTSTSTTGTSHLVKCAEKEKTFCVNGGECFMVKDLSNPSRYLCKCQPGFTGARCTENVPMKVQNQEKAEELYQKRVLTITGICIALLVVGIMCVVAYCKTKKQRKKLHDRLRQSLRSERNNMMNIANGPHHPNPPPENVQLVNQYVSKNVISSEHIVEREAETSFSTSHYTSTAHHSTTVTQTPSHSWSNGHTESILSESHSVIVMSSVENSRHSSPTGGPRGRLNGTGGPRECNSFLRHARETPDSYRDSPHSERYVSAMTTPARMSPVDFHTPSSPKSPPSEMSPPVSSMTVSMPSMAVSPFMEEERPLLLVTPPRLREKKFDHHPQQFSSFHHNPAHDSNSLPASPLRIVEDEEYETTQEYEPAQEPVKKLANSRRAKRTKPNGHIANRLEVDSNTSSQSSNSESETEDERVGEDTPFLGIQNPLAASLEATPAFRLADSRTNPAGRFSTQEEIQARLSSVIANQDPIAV

[7] = tested on: Neuregulin-1 EGF-like domain; assay: small molecules binding NRG1 EGF domain – biochemical, small-molecule microarray, 635 nm fluorescence, primary screen (AID 1081); conditions: higher = more signal;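 note: binding of the protein to compounds printed on small-molecule microarray slides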
[8] = FRG1 expression reporter modulators in myotubes – cell-based, C2C12 myotubes, firefly/Renilla luciferase, luminescence, FRG1 inhibition for FSHD, primary screen (AID 1084); conditions: FRG1 promoter luciferase, higher = more signal, called active from +8 up or from −8 down
[9] = small molecules captured by biotinylated probe aFST – biochemical, small-molecule microarray, fluorescence 635/667, stem cell growth factor project, primary screen (AID 1086); conditions: higher = more signal;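 note: score merges 667 nm fluorescence with signal-to-noise of each printed compound spot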
[10] = binders of probe aHhip on microarray, primary screen, stem cell growth factor project, biochemical, small-molecule microarray, fluorescence 635/667 (AID 1087); conditions: higher = more signal;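 note: score merges spot fluorescence at 667nm with spot signal to noise ratio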
[11] = tested on: PRMT1 (protein arginine N-methyltransferase 1); assay: small molecules binding arginine methyltransferase PRMT1 – biochemical, small-molecule microarray, 635 nm fluorescence, primary screen (AID 1088); conditions: higher = more signal;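 note: binding of Prmt1 protein to compounds spotted on small-molecule microarray slides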
[12] = growth effects on S. cerevisiae YJM789 – YJM789 clinical isolate, OD600, 24 h, basal, primary screen (AID 1089); conditions: higher = more signal, called active from +8 up or from −8 down;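 note: growth of clinical yeast isolate S. cerevisiae YJM 789 seeded 1000 cells per well; test concentration not given here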
[13] = S. pombe growth modifiers, basal conditions – strain 972, OD600, 24 h, no modulator, primary screen (AID 1090);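 note: basal condition with compound alone and no growth modifier present; test concentration not given here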; conditions: S. pombe 972 growth, higher = more signal, called active from +8 up or from −8 down
[14] = budding yeast growth modifiers under rapamycin – strain BY4716, OD600, 96 h, primary screen (AID 1091); note: test concentration not given here; conditions: S. cerevisiae BY4716 + rapamycin, higher = more signal, called active from +8 up or from −8 down
[15] = molecular target: Torsin-1A-interacting protein 2 (Homo sapiens) (UniProt Q8NFQ8); assay: small molecules binding lysate-expressed LULL1 – cell lysate, human LULL1 lysate, 635/667 nm fluorescence, primary screen (AID 1092); conditions: small-molecule microarray, hLULL1 lysate binding, 635 nm fluorescence; higher = more signal;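 note: probe is lysate of COS7 cells overexpressing human LULL1; score merges per-feature 667 nm fluorescence with signal-to-noise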
Chain of Torsin-1A-interacting protein 2 (Homo sapiens) (Q8NFQ8 whole entry, looked up): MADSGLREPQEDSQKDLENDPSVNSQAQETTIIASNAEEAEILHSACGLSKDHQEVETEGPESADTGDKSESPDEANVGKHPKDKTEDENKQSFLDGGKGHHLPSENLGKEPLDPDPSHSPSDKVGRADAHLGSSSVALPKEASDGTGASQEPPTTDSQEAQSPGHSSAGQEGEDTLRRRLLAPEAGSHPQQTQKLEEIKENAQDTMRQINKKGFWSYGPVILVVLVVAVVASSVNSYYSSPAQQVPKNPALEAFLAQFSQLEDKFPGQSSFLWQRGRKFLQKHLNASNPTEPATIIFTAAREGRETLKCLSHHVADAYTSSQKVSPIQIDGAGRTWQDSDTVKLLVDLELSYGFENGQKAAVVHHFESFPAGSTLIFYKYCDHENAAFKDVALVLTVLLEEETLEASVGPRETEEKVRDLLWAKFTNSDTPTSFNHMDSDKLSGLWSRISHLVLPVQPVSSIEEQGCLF

[16] = optical density change of DRC41 E. coli – strain DRC41, OD650, 24 h, E. coli filamentation project, primary screen (AID 1093);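 note: MC1000 strain lacking acrAB efflux and sulA so SOS filamentation is blocked; test concentration not given here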; conditions: E. coli DRC41 growth, higher = more signal, called active from +8 up or from −8 down
[17] = probe aLefty2 binding to arrayed compounds – biochemical, biotinylated probe, 635/667 nm fluorescence, primary screen (AID 1094); conditions: small-molecule microarray, higher = more signal;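 note: score merges spot fluorescence near 667 nm with spot signal-to-noise ratio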
[18] = tested on: Noggin (protein binding on small-molecule microarray); assay: small molecules binding Noggin protein – biochemical, 635/667 nm fluorescence, primary screen (AID 1095); conditions: 635 nm fluorescence, higher = more signal;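 note: score merges 667 nm feature fluorescence with signal to noise over triplicate slides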
[19] = molecular target: Neurogenic locus notch homolog protein 3 (Homo sapiens) (UniProt Q9UM47); assay: small molecules binding NOTCH3 protein – biochemical, 635/667 nm fluorescence, primary screen (AID 1096); conditions: small-molecule microarray, 635 nm fluorescence, higher = more signal
[20] = probe aEGFR binding to arrayed compounds – biochemical, biotinylated probe, 635/667 nm fluorescence, primary screen (AID 1097); conditions: small-molecule microarray, higher = more signal;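 note: probe is a biotinylated anti-EGFR antibody binding compounds printed on slides; score combines fluorescence near 667 nm and signal to noise of each spot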

SMILES	composite z-score [1]	composite z-score [2]	composite z-score [3]	composite z-score [4]	composite z-score [5]	composite z-score [6]	composite z-score [7]	z-score [8]	composite z-score [9]	composite z-score [10]	composite z-score [11]	z-score [12]	z-score [13]	z-score [14]	composite z-score [15]	z-score [16]	composite z-score [17]	composite z-score [18]	composite z-score [19]	composite z-score [20]
COC(=O)[C@@]1(Cc2ccc(OC)cc2)[C@H]2c3cc(C(=O)N(C)C)n(CCSCCO)c3C[C@H]2CN1C(=O)c1ccccc1	0.172	-0.233	0.164	0.979	1.61	1.47	1.22	-1.35 (inactive)	0.547	-0.04	0.359	-0.526 (inactive)	0.271 (inactive)	-0.251 (inactive)	3.53	-0.209 (inactive)	0.162	0.281	1.13	0.31
Cc1cccc(/C=C/C=O)c1	-0.305	-0.582	-0.0996	0.0071	-0.663	0.27	0.928	0.641 (inactive)	0.211	-0.056	0.425	0.897 (inactive)	-4.56 (inactive)	-0.104 (inactive)	1.54	-0.0384 (inactive)	-0.186	0.0535	-0.136	-0.246
C=C(C(=O)CC[C@@H](OC(=O)c1cccnc1)c1ccc(OCCO)cc1)C(C)C	-0.408	-0.294	-0.113	1.27	-0.121	0.739	1.06	-2.68 (inactive)	0.128	-0.0994	1.57	-24.3 (active)	-20.5 (active)	-4.75 (inactive)	0.111	-0.808 (inactive)	-0.209	1.58	0.344	-0.0972
O[C@@H](Cc1ccccc1)[C@@H](/C=C/c1ccccc1)NCc1ccccc1Br	0.686	-1.36	-0.176	-1.09	-1.31	-0.803	-0.639	-0.926 (inactive)	-0.579	-0.475	-0.995	0.0419 (inactive)	-11.4 (active)	-1.54 (inactive)	-0.557	0.908 (inactive)	0.0372	-1.34	-0.707	-0.348
CC[C@@H]1C=C(C(=O)O)[C@H](c2ccc(C(C)C)cc2)N1S(=O)(=O)c1ccc(C)cc1	0.341	1.41	0.412	1.12	1.75	1.91	0.908	-2.32 (inactive)	1.64	0.0401	1.53	-0.921 (inactive)	0.242 (inactive)	-1.07 (inactive)	3.03	-0.29 (inactive)	0.678	-0.0177	1.03	0.516
C[n+]1ccc2ccc(O)cc2c1	-0.201	1.46	-0.081	0.0493	0.12	0.615	0.767	1.53 (inactive)	-0.173	-0.0994	1.56	0.0119 (inactive)	-0.208 (inactive)	2.96 (inactive)	1.14	-0.992 (inactive)	-0.0562	1.01	1.05	-0.0453
CN1C(=O)C2C=CC(C(O)C3=C[C@H]4C[C@@H](C3)C4(C)C)N(Nc3ccc([N+](=O)[O-])cc3[N+](=O)[O-])C2C1=O (stereo not given in full)	0.574	0.156	0.15	0.733	1.66	1.51	1.33	0.0285 (inactive)	0.642	0.0826	1.49	1.07 (inactive)	0.595 (inactive)	1.96 (inactive)	3.28	-0.43 (inactive)	0.256	0.0179	1.02	0.213
COc1ccc([Si](C)(C)[C@@H]2[C@@H](CCn3cc([C@H](O)c4ccccc4)nn3)O[C@]3(C(=O)N(C)c4ccccc43)[C@H]2C)cc1	-0.266	0.356	-0.0468	0.181	0.0572	0.0939	0.448	-1.31 (inactive)	-0.108	-0.391	0.384	-0.842 (inactive)	0.324 (inactive)	-0.112 (inactive)	1.96	-0.036 (inactive)	-0.166	-0.133	-0.0523	-0.0828
COc1ccc(C#Cc2ccc3c(c2)[C@]2(C(=O)N3)[C@H](C(=O)N3CCN(c4ncccn4)CC3)[C@H]3C(=O)O[C@H](c4ccccc4)[C@H](c4ccccc4)N3[C@@H]2c2ccc(O)cc2)cc1	-0.092	0.308	-0.232	0.207	0.871	1.19	1.17	0.437 (inactive)	0.234	-0.353	1.56	0.77 (inactive)	0.86 (inactive)	1.17 (inactive)	2.33	-0.459 (inactive)	0.0897	0.496	0.853	-0.0573
Cc1ccc(N2C(=O)c3ccccc3[C@@H](C(=O)NC(C)C)[C@@H]2c2ccc(CO)cc2)nc1	0.675	-0.374	-0.0598	0.079	-0.333	-0.318	1.27	0.822 (inactive)	-1.08	-0.0994	0.528	-1.14 (inactive)	-0.958 (inactive)	-1.62 (inactive)	3.07	-0.113 (inactive)	-0.0336	-0.0751	-0.528	-0.115
